Experimental data from PubChem BioAssay (NCATS).
Several values for one entry are separate records, joined by “and”; a condition that tells them apart may be missing. Equal entries are not always repeated. Records with an inconclusive call do not appear. Activity calls are given as the source filed them. Unless noted, the call rests on the fitted dose curve.

How the values were obtained:
[1] = target: Ubiquitin carboxyl-terminal hydrolase 1 (Homo sapiens) (UniProt O94782); assay: Inhibitors of USP1/UAF1: Pilot qHTS (AID 504865; active means well fitted curve in the direction sought with a large enough effect; an effect the other way counts as inactive or inconclusive;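 further: rhodamine fluorescence freed from ubiquitin-rhodamine substrate followed over time; top concentration of the series differs between compounds; on the % scale 0 is the no-effect control and ±100 the full control effect; nearly all actives have a fitted effect of over 35% in size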)
Ubiquitin carboxyl-terminal hydrolase 1 (Homo sapiens), sequence (O94782 whole entry, looked up): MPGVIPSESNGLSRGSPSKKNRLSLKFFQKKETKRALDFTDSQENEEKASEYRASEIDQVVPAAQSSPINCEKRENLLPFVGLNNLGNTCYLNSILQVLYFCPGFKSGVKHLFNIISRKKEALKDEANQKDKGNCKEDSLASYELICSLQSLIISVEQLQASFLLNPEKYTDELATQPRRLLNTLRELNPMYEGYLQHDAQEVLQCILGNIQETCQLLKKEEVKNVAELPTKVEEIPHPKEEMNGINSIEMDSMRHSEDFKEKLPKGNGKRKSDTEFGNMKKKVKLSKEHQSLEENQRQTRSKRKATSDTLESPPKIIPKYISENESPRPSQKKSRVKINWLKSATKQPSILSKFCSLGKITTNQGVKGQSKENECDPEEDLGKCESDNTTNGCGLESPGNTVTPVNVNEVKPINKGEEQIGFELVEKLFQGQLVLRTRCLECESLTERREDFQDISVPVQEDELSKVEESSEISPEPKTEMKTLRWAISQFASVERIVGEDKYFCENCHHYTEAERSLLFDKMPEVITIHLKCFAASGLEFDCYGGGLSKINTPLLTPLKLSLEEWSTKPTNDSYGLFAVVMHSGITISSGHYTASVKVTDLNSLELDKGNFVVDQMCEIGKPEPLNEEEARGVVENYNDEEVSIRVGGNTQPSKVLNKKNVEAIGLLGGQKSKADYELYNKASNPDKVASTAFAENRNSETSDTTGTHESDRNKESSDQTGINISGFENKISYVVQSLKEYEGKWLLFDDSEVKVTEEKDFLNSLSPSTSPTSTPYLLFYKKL
Method in brief: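 Deubiquitinase activity followed as kinetic rhodamine fluorescence release from 150 nM Ub-Rho. 1 nM USP1/UAF1 with compound, after 15 min room-temperature preincubation, in HEPES pH 7.8 buffer containing TCEP, EDTA, BSA and Tween-20.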

[2] = Inducers of the Endoplasmic Reticulum Stress Response (ERSR) in human glioma: Validation (AID 504836; active means well fitted curve in the direction sought with a large enough effect; an effect the other way counts as inactive or inconclusive; further: 0% is about no effect)
Method in brief: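 ERSR induction read as luciferase luminescence (Bright-Glo, 10 min at room temperature) in stably transfected human U87-MG glioma cells exposed to compounds for 16 h, using GRP78 as sensor.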

[3] = target: Peroxisome proliferator-activated receptor delta (Homo sapiens) (UniProt Q03181); assay: qHTS assay for small molecule agonists of peroxisome proliferator-activated receptor delta signaling (AID 588534);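 further: 0% = DMSO basal wells and 100% = positive control agonist at 10 µM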
Peroxisome proliferator-activated receptor delta (Homo sapiens), sequence (Q03181 whole entry, looked up): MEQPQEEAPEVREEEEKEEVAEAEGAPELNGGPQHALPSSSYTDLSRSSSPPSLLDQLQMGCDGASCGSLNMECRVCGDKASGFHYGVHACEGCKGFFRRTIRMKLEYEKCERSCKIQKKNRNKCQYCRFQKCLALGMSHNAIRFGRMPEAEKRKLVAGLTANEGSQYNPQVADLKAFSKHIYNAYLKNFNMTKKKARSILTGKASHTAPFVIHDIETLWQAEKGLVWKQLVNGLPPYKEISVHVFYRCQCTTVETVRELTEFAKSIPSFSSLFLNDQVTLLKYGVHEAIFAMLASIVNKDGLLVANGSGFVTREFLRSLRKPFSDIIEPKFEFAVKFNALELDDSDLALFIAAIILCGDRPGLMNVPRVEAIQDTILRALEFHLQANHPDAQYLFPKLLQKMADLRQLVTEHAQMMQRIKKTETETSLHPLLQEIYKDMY
Method in brief: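 Cell-based beta-lactamase reporter assay run in agonist mode: cells seeded and incubated 5 hrs at 37 C, compounds added and incubated 18 hrs at 37 C. CCF4 dye fluorescence read after 2 hrs at RT; EC50 and efficacy from Hill fits.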

[4] = target: Bile acid receptor (Homo sapiens) (UniProt Q96RI1); assay: qHTS assay for small molecule antagonists of farnesoid X receptor signaling (AID 588526); further: on the % scale 0 is the no-effect control and ±100 the full control effect
Bile acid receptor (Homo sapiens), sequence (Q96RI1 whole entry, looked up): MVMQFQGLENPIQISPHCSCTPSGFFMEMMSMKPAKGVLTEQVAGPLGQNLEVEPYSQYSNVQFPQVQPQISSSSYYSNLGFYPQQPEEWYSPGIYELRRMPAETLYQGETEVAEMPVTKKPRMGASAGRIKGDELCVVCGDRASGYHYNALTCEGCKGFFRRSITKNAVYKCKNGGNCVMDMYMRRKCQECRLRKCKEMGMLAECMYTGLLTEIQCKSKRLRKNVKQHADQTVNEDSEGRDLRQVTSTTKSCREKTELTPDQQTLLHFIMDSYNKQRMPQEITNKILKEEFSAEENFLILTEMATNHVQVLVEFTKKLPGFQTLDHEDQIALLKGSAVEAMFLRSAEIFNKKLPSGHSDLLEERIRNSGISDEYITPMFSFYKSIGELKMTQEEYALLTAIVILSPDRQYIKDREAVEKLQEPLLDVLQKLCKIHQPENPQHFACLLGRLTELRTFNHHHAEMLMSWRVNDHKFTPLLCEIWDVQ
Method in brief: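 Beta-lactamase reporter antagonist mode: HEK293T FXR-UAS-bla cells, titrated compound, CDCA stimulation, 16 h 37 C, CCF4 dye 2 h RT. Data normalized to CDCA 50 uM and DMSO; Hill-fit IC50.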

[5] = target: Glucocorticoid receptor (Homo sapiens) (UniProt P04150); assay: qHTS assay for small molecule antagonists of glucocorticoid receptor signaling (AID 588533; active means well fitted inhibition curve with a large enough effect in the signal ratio, with a control signal flat, not every such curve was filed as active; the % refers to the signal ratio;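 further: cells stimulated with 2 nM dexamethasone as agonist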; further: potency means the concentration at half of the fitted maximal effect)
Glucocorticoid receptor (Homo sapiens), sequence (P04150 whole entry, looked up): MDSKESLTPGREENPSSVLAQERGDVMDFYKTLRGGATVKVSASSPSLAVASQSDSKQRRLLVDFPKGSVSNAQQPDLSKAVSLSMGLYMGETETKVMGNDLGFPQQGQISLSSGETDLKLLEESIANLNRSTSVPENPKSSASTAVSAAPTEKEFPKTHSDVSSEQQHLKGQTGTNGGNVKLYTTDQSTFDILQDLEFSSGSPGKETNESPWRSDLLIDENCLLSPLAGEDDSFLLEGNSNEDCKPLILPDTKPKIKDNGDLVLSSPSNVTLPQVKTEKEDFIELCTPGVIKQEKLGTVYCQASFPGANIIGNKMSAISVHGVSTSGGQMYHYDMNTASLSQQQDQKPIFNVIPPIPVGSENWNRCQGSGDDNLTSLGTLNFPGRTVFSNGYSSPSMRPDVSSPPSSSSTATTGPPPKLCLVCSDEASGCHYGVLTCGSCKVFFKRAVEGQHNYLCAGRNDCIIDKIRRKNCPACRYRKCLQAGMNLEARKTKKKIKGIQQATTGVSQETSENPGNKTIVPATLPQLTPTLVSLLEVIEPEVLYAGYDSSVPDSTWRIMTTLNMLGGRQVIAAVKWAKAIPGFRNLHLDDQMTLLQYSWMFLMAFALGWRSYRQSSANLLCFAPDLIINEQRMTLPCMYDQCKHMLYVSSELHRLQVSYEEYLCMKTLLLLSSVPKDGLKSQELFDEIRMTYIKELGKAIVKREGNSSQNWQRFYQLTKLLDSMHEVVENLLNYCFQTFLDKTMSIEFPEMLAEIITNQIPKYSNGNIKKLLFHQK
Method in brief: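 Antagonist-mode qHTS: compound titrations added to GRE-bla HeLa cells, then dexamethasone 2 nM final; 18 h, 37 C. CCF4 FRET fluorescence normalized to dexamethasone and DMSO; IC50 from Hill fit.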

[6] = qHTS assay for small molecule antagonists of peroxisome proliferator-activated receptor delta signaling (AID 588535; active means well fitted inhibition curve with a large enough effect in the signal ratio, with a control signal flat, not every such curve was filed as active; the % refers to the signal ratio;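 on max response: cells co-treated with a PPAR-delta agonist as stimulator during compound exposure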); settings: HEK293T PPARd-UAS-bla, beta-lactamase FRET ratio, 18 h; 460 nm channel
Method in brief: (§1)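 Cell-based beta-lactamase assay in antagonist mode: 4000 HEK293T PPAR-delta-UAS-bla cells per well, 5 hr preincubation then 18 hr compound incubation at 37 C. IC50 obtained by Hill equation fitting.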

[7] = target: Peroxisome proliferator-activated receptor delta (Homo sapiens) (UniProt Q03181); assay: as above
Method in brief: as §1

[8] = target: Estrogen receptor (Homo sapiens) (UniProt P03372); assay: qHTS assay for small molecule antagonists of estrogen receptor alpha signaling (AID 588513; active means well fitted curve in the direction sought with a large enough effect in the signal ratio, with a control signal flat, not every such curve was filed as active; the % refers to the signal ratio; further: on the % scale 0 is the no-effect control and ±100 the full control effect)
Estrogen receptor (Homo sapiens), sequence (P03372 whole entry, looked up): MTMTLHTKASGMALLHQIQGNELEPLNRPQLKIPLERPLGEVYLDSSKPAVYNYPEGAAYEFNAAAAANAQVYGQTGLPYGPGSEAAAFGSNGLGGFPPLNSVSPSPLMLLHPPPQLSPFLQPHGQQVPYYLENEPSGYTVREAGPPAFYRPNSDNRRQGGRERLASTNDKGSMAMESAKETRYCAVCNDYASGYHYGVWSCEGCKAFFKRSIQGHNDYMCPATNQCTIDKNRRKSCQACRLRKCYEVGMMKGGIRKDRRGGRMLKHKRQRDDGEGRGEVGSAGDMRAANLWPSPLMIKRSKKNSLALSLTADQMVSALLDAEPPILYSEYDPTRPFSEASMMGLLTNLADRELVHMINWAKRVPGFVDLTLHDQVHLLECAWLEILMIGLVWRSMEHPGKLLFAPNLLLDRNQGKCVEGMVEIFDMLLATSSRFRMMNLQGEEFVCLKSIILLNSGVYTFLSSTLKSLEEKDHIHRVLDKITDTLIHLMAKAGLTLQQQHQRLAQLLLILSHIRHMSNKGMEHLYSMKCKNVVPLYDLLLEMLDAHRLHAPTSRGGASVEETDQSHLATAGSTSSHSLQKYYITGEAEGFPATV
Method in brief: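 Antagonist mode: inhibition of 0.5 nM 17-beta-estradiol-driven beta-lactamase reporter in HEK 293 ER-alpha-UAS-bla cells, 18 h at 37C, CCF4 readout after 2 h at RT. Normalised to estradiol and DMSO; titration fitted to Hill.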

[9] = target: Estrogen receptor (Homo sapiens) (UniProt P03372); assay: qHTS assay for small molecule agonists of estrogen receptor alpha signaling (AID 588514); further: nearly all actives have a fitted effect of over 70% in size; further: potency means the concentration at half of the fitted maximal effect;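 on activation: 0% = vehicle only and 100% = reference agonist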
Method in brief: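 ER-alpha-UAS-bla GripTite HEK 293 cells in medium with 2% charcoal/dextran-treated FBS were treated with compound titrations at 37 C for 18 hrs; beta-lactamase reporter read by CCF4 fluorescence after 2 hrs at RT.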

[10] = target: Peroxisome proliferator-activated receptor gamma (Homo sapiens) (UniProt P37231); assay: qHTS assay for small molecule agonists of peroxisome proliferator-activated receptor gamma signaling (AID 588536; active means well fitted curve in the direction sought with a large enough effect in the signal ratio, with a control signal flat, not every such curve was filed as active; the % refers to the signal ratio;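 further: 0% = DMSO basal wells and 100% = rosiglitazone at 2 µM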)
Peroxisome proliferator-activated receptor gamma (Homo sapiens), sequence (P37231 whole entry, looked up): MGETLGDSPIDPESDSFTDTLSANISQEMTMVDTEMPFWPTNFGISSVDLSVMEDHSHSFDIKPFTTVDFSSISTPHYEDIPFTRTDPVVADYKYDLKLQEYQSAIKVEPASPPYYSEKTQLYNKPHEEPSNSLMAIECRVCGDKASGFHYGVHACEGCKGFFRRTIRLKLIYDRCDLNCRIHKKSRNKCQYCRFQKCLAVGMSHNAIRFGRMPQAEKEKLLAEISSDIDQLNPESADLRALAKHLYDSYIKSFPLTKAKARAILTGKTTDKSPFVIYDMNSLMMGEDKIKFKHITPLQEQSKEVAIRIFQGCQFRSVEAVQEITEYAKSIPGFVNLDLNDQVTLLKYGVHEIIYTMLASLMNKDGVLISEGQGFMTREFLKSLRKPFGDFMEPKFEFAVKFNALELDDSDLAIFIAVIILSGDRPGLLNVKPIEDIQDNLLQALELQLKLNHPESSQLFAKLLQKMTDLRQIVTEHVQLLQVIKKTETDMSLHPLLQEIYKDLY
Method in brief: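 HEK293 UAS-bla reporter line, 1% charcoal/dextran FBS; titration, 16 h, 37 C; CCF4 loading 2 h RT; fluorescence 460/530 nm. Normalized to rosiglitazone 2 uM = 100%, DMSO = 0%.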

[11] = target: Peroxisome proliferator-activated receptor gamma (Homo sapiens) (UniProt P37231); assay: qHTS assay for small molecule antagonists of peroxisome proliferator-activated receptor gamma signaling (AID 588537; active means well fitted inhibition curve with a large enough effect in the signal ratio, with a control signal flat, not every such curve was filed as active; the % refers to the signal ratio;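 further: reporter cells co-stimulated with 50 nM rosiglitazone agonist during compound treatment; % of control where 0% means no effect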)
Method in brief: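 Inhibitors of agonist-stimulated UAS-bla reporter activity were sought in HEK293 cells; rosiglitazone (50 nM) defined full signal and DMSO baseline. Curves fitted to Hill model gave IC50 and efficacy.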

[12] = target: Vitamin D3 receptor (Homo sapiens) (UniProt P11473); assay: qHTS assay for small molecule antagonists of vitamin D receptor signaling (AID 588541);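 further: receptor activated by calcitriol during compound treatment; series mostly up to about 77 µM; on the % scale 0 is the no-effect control and ±100 the full control effect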
Vitamin D3 receptor (Homo sapiens), sequence (P11473 whole entry, looked up): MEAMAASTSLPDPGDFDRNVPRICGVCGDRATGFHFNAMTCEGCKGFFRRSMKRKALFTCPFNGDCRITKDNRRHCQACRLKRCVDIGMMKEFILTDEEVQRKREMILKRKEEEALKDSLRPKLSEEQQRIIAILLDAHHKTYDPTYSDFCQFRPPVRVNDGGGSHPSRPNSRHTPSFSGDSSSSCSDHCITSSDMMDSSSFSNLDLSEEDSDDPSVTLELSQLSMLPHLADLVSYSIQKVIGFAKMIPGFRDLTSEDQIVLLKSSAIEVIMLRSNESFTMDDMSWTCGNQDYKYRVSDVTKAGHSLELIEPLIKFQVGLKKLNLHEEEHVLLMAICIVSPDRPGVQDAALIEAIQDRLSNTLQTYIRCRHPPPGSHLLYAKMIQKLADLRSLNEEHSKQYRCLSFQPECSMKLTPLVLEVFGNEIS
Method in brief: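 Antagonist-mode beta-lactamase reporter assay: HEK293T VDR-UAS-bla cells were exposed to titrated compound alongside 1-alpha,25-dihydroxyvitamin D3 at 3 nM final for 16 h. Values were normalized to the 50 nM agonist control and DMSO basal, with IC50 and efficacy from Hill equation fits.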

[13] = target: Vitamin D3 receptor (Homo sapiens) (UniProt P11473); assay: qHTS assay for small molecule agonists of vitamin D receptor signaling (AID 588543);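 further: 0% = DMSO basal and 100% = reference agonist control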
Method in brief: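 Agonist-mode beta-lactamase reporter: HEK293T VDR-UAS-bla cells in charcoal-stripped 2% FBS, compound series 16 h 37 C, CCF4 2 h RT. EC50 from Hill fit, scaled against DMSO and 50 nM calcitriol control.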

[14] = target: Bile acid receptor (Homo sapiens) (UniProt Q96RI1); assay: qHTS assay for small molecule agonists of farnesoid X receptor signaling (AID 588527); settings: HEK293T FXR-UAS-bla, beta-lactamase ratio, 16 h; stronger effect = higher value;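 further: series mostly up to about 77 µM; 0% = vehicle basal and 100% = reference agonist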
Method in brief: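 Quantitative HTS used FXR-UAS-bla HEK293T cells with 16 h compound incubation at 37 C. EC50 values came from concentration-response curves normalized to chenodeoxycholic acid.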

[15] = target: Androgen receptor (Homo sapiens) (UniProt P10275); assay: qHTS assay for small molecule agonists of androgen receptor signaling (AID 588515; active means well fitted curve in the direction sought with a large enough effect in the signal ratio, with a control signal flat; the % refers to the signal ratio; further: on the % scale 0 is the no-effect control and ±100 the full control effect); settings: AR-UAS-bla HEK293, beta-lactamase ratio, agonist 16 h; stronger effect = higher value
Androgen receptor (Homo sapiens), sequence (P10275 whole entry, looked up): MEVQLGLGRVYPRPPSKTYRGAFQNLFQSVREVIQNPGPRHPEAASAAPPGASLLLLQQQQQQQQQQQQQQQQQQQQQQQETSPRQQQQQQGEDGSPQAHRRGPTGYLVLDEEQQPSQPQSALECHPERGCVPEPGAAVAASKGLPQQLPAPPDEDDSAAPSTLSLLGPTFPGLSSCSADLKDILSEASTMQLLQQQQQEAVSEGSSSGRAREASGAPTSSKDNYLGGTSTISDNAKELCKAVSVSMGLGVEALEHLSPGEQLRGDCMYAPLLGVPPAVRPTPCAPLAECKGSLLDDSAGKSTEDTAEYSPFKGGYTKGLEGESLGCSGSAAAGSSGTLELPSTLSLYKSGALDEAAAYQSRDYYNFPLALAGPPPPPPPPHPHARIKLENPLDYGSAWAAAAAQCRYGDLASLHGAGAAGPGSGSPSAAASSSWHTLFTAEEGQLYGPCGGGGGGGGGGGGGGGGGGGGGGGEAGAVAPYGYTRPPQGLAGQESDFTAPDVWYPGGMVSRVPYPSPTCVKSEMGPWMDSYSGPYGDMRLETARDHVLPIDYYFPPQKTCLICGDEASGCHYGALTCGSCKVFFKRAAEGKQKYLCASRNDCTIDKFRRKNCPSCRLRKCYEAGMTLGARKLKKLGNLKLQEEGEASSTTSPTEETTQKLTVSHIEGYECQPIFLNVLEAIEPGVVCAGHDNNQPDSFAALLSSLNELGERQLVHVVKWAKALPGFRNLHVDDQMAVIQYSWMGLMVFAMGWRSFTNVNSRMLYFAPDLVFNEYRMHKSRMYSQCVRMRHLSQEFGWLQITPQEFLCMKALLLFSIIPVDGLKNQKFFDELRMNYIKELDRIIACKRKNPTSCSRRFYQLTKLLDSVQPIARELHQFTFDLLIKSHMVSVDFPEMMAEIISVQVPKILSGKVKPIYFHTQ
Method in brief: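 EC50 and efficacy came from Hill fits of titrations (up to 92 uM) normalized to 30 nM R1881 as 100% and DMSO as 0%. Compound exposure was 16 h at 37 C on AR-UAS-bla HEK293 cells, with a 405/460/530 nm CCF4 fluorescence read.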

[16] = target: Androgen receptor (Homo sapiens) (UniProt P10275); assay: qHTS assay for small molecule antagonists of androgen receptor signaling (AID 588516; active means well fitted curve in the direction sought with a large enough effect in the signal ratio, with a control signal flat, not every such curve was filed as active; the % refers to the signal ratio; further: on the % scale 0 is the no-effect control and ±100 the full control effect)
Method in brief: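 Antagonist mode: inhibition of R1881-stimulated (10 nM final) bla reporter in GeneBLAzer AR HEK 293 cells, 16 h at 37C, compounds titrated. IC50 and efficacy from Hill-equation fits of 405/460–530 nm FRET ratios.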

[17] = target: Glucocorticoid receptor (Homo sapiens) (UniProt P04150); assay: qHTS assay for small molecule agonists of glucocorticoid receptor signaling (AID 588532; active means well fitted curve in the direction sought with a large enough effect in the signal ratio, with a control signal flat; the % refers to the signal ratio;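 further: 100% = dexamethasone at 0.1 µM and 0% = DMSO only wells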); settings: HeLa MMTV-bla, beta-lactamase ratio, agonist, 18 h; stronger effect = higher value; percent of dexamethasone control, DMSO zero
Method in brief: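 Quantitative HTS using CellSensor MMTV-bla HeLa cells in charcoal/dextran-treated serum; compounds tested up to 92 uM. After 18 h at 37 C, CCF4 dye reported reporter induction.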

NC(=O)c1cc([N+](=O)[O-])cc([N+](=O)[O-])c1
inactive: Potency [1]

NC(=O)c1cnccn1
inactive: outcome [2] | outcome [3]

Nc1nc(N)nc(NC2CC2)n1
47%: max response [6]
inactive: Potency [1] | Potency [4] | Potency [5] | outcome [3] | outcome [7]

Nc1ccccc1C(=O)O
inactive: Potency [1] | outcome [8] | Potency [9] | Potency [4] | outcome [10] | outcome [11] | Potency [12] | outcome [13]

C[C@]12CCC(=O)C=C1CC[C@@H]1[C@@H]2CC[C@]2(C)C(=O)CC[C@@H]12
inactive: Potency [1] | outcome [8] | Potency [4] | activation [14] -2.26% | outcome [3] | outcome [10]

CC(C)=CCC/C(C)=C/CO
inactive: activation [14] 0.54%

CCOC(=O)CC(SP(=S)(OC)OC)C(=O)OCC (stereo unspecified)
0.513%: max response [6]
inactive: Potency [1] | outcome [8] | Potency [9] | activation [15] 17.2% and 0.217% and -5.72% | outcome [16] | activation [17] -4.46% and 3.12% and 14.7% | Potency [5] | outcome [3] | outcome [7] | outcome [10] | Potency [12] | outcome [13]

O=C1c2ccccc2C(=O)c2ccccc21
36.9%: max response [6]
inactive: Potency [1] | outcome [3] | outcome [7] | outcome [10] | outcome [11] | Potency [12] | outcome [13]

CC(=O)O[C@]1(C(C)=O)CC[C@H]2[C@@H]3C[C@H](C)C4=CC(=O)CC[C@]4(C)[C@H]3CC[C@@]21C
inactive: activation [14] 0.881%

CC1(C)C(C=C(Cl)Cl)C1C(=O)OC(C#N)c1cccc(Oc2ccccc2)c1 (stereo unspecified)
inactive: Potency [9] | activation [17] -2.93% | Potency [5] | outcome [11] | outcome [13]

CC(C)(C)CC(C)(C)c1ccc(OCCOCC[N+](C)(C)Cc2ccccc2)cc1
inactive: activation [14] -1.62%

COP(=S)(OC)SCN1C(=O)c2ccccc2C1=O
inactive: Potency [1] | Potency [4] | activation [17] 10.5% | Potency [5] | outcome [3] | outcome [10]

C[C@]1(O)CC[C@H]2[C@@H]3CCC4=CC(=O)CC[C@]4(C)[C@@]3(F)[C@@H](O)C[C@@]21C
inactive: Potency [4] | activation [14] -0.176% | activation [17] 0.36% | outcome [3] | outcome [7] | outcome [10] | outcome [11]
-0.651%: max response [6]
active: Potency [5] 10 µM

Nc1ccc([As](=O)(O)O)cc1
active: Potency [9] 15.8 µM
inactive: Potency [1] | outcome [3] | outcome [7] | outcome [10] | outcome [11] | Potency [12] | outcome [13]
-12.8%: max response [6]

Clc1ccc(C(c2ccc(Cl)cc2)C(Cl)(Cl)Cl)cc1
inactive: Potency [1] | Potency [4] | activation [14] 4.82% | activation [17] 4.79% and 0.666% | Potency [5] | outcome [3] | outcome [7] | outcome [11] | Potency [12] | outcome [13]
-51.4%: max response [6]

CCCC(C)(COC(N)=O)COC(N)=O
inactive: Potency [1] | activation [17] -13.9% | Potency [5] | outcome [3] | outcome [7] | outcome [10] | outcome [11] | Potency [12] | outcome [13]
-25.1%: max response [6]

C[C@]12CCC(=O)C=C1CC[C@@H]1[C@@H]2CC[C@@]2(C)[C@H]1CC[C@]2(C)O
inactive: outcome [13]
active: Potency [9] 12.6 µM | Potency [5] 15.8 µM

O=C(Oc1ccccc1)c1ccccc1O
inactive: outcome [8]

CCOP(=S)(OCC)Oc1ccc2c(C)c(Cl)c(=O)oc2c1
inactive: Potency [1] | activation [17] -1.75% | outcome [3] | outcome [10] | outcome [11]
